According to PubChem BioAssay AID488965 (Broad Institute, 2010):
The whole screen tested about 340,000 compounds, of which about 210 (0.062%) were called active. Cut-off read from the data, not from the text of the source: active = inhibition above about 30% (passing the limit was not always enough); inconclusive = no clear call, values can overlap the other calls. This excerpt belongs to a sample that is enriched for actives.

test system: PvdQ acylase [Pseudomonas aeruginosa LESB58]; assay: P. aeruginosa PvdQ acylase inhibitors, primary screen, biochemical, fluorescence, plate reader and imaging, single point (AID 488965); details: purified PvdQ acylase, at 10 µM, hits give high values;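 note: 0% = vehicle neutral wells and 100% = reference inhibitor wells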

Row | Structure (SMILES) | inhibition
1 | O=C1C=C(c2cccc(Cl)c2)C[C@@H](c2ccc(F)cc2)C1 | 37.3% (active)
2 | COc1ccc(N2C(=O)CC(Sc3n[nH]c(-c4ccc(C)cc4)n3)C2=O)cc1 (centres undefined) | -16% (inactive)
3 | Cc1cc(C)cc(NC(=O)N(C)Cc2ccccc2)c1 | -16% (inactive)
4 | Cc1ccccc1-n1nc(SCC(=O)O)sc1=S | -9.08% (inactive)
5 | CC(NC(=S)NNS(=O)(=O)c1ccc(C(C)(C)C)cc1)c1ccccc1 (centres undefined) | -8.37% (inactive)
6 | CCOc1ccc(-c2noc(CCC(=O)NC3CCCC3)n2)cc1OC | 3.89% (inactive)
7 | CCNC(=O)N1CCCC(C(=O)c2ccc(-c3ccccc3)cc2)C1 (centres undefined) | -11% (inactive)
8 | Cc1oc(-c2ccccc2Cl)[n+]([O-])c1C | -3.53% (inactive)
9 | Cc1cccn2c(CN(C)C3CCCc4ccccc43)c(C(=O)N3CCOCC3)nc12 (centres undefined) | -1.38% (inactive)
10 | COc1ccc(OCC(=O)NN2Cc3ccccc3C2=N)cc1 | 7.9% (inactive)
11 | O=C(c1cccs1)C1C(c2ccc(Br)cc2)NC(=S)NC1(O)C(F)(F)F (centres undefined) | -1.76% (inactive)
12 | COC(=O)c1c(NC(=O)CN2C(=O)NC(CCc3ccccc3)C2=O)sc2c1CCCCC2 (centres undefined) | 2.45% (inactive)
13 | CCOC(=O)C1CCCN(C(=O)C2CCN(c3nnc(-n4cccc4)s3)CC2)C1 (centres undefined) | -9.35% (inactive)
14 | C/C(=N\NC(=O)Cc1ccccc1[N+](=O)[O-])c1cccnc1 | -8.6% (inactive)
15 | CC(C)=NN1C(=O)c2ccccc2NC1(C)C | -15.2% (inactive)
16 | CCn1nnnc1SCC(=O)Nc1ccc(N(C)C)cc1 | -8.46% (inactive)
17 | CC(C)(CSc1nncn1/N=C/c1ccco1)NS(=O)(=O)c1ccc(Cl)cc1 | -10% (inactive)
18 | CC1(C)Oc2ccc(C(=O)N3CCOCC3)cc2N(CC(=O)Nc2ccccc2)C1=O | -16.2% (inactive)
19 | Cc1cccc(N2CCN(C(=O)c3cccc(N4C(=O)C5C6C=CC(C6)C5C4=O)c3)CC2)c1C (centres undefined) | -11.5% (inactive)
20 | Cc1cc(C)cc(OCC(=O)NNC(=O)c2cc3ccccc3oc2=O)c1 | -2.78% (inactive)
21 | COc1ccccc1C1=CC(=O)C[C@H](c2ccc(F)cc2)C1 | 2.08% (inactive)
22 | CCn1c2ccccc2c2cc(NC(=O)C/C(C)=N/NC(=O)c3ccccc3N)ccc21 | -14.8% (inactive)
23 | Cc1c(NC(=O)c2c([N+](=O)[O-])cnn2C)c(=O)n(-c2ccccc2)n1C | -9.74% (inactive)

Row | Structure (SMILES) | inhibition
24 | O=C(NCc1ccco1)/C(=C/c1cccc([N+](=O)[O-])c1)NC(=O)c1ccco1 | 5.34% (inactive)
25 | O=C(N/C(=C/c1ccc(Cl)cc1)C(=O)N1CCCCC1)c1ccco1 | -10.7% (inactive)
26 | COc1ccc(-c2[nH]ncc2CN(C)Cc2cccnc2)c(F)c1 | -16.1% (inactive)
27 | O=C(CSc1nnc(-c2cccnc2)n1CCc1ccccc1)NCc1ccccc1 | -11.6% (inactive)
28 | COc1ccccc1C(=O)N(Cc1ccc(C)o1)C1CCS(=O)(=O)C1 (centres undefined) | -16.8% (inactive)
29 | CCc1cccc(NC(=O)CCCN2C(=O)C(c3ccccc3)Oc3cccnc32)c1 (centres undefined) | -6.79% (inactive)
30 | O=C(NCC(=O)N(Cc1cccs1)C(C(=O)NC1CCCCC1)c1ccco1)c1cccs1 (centres undefined) | -5.29% (inactive)
31 | O=C1C=C(c2cccc(Br)c2)C[C@@H](c2ccc(F)cc2)C1 | 63.4% (active)
32 | CCOC(=O)N1CCC(Nc2c(NCCCN3CCN(CC)CC3)c(=O)c2=O)CC1 | -6.72% (inactive)
33 | C[C@@]12C(=O)N(c3cccc(Br)c3)C(=O)N1[C@H](c1ccc(Cl)cc1)[C@@H]1C(=O)N(C3CCCCC3)C(=O)[C@@H]12 | -10.3% (inactive)
34 | O=C(Nc1ccccc1C(=O)N1CCOCC1)c1ccc(CSc2ccccc2)cc1 | -11.3% (inactive)
35 | O=C(NCCc1ccccc1)C1CC1 | 11.7% (inactive)
36 | COc1ccc(CCNC(=O)COc2cc(C)cc3oc(=O)c(C)c(C)c23)cc1OC | -16.2% (inactive)
37 | c1ccc2cc(CCCc3cc4ccccc4cn3)ncc2c1 | 21.2% (inactive)
38 | COc1ccc(NS(=O)(=O)c2cc(NC(=O)CC(=O)c3ccc([N+](=O)[O-])cc3)ccc2C)cc1 | -17.8% (inactive)
39 | O=C1CN(C(=O)COC(=O)/C=C/c2ccc(F)cc2)c2ccccc2N1 | -0.579% (inactive)
40 | O=C(NCCOc1ccccc1F)Nc1ccc(Br)cc1 | -15.7% (inactive)
41 | CCOC(=O)C1CCN(C(=O)COc2cccc3ccccc23)CC1 | -22% (inactive)
42 | CN1C(C(=O)NCC2CC2)CC2Cn3c(nc4ccccc43)C21 (centres undefined) | -7.73% (inactive)
43 | CN(Cc1ccccc1F)C(=O)C(Cc1ccccc1)NC(=O)c1ccccc1 (centres undefined) | -5.25% (inactive)
44 | COc1ccc(C(O)(C2CCCCC2)C(CN2CCCC2)c2ccccc2)cc1 (centres undefined) | -13.6% (inactive)
45 | CCCCN1CC(COc2ccccc2)Oc2cccc(F)c2S1(=O)=O (centres undefined) | -16% (inactive)
46 | O=C(CNC(=O)OCc1ccccc1)NC1CCCCNC1=O (centres undefined) | -2.51% (inactive)

Row | Structure (SMILES) | inhibition
47 | CCOC(=O)c1cc2cc3ccccc3cc2oc1=O | 65.9% (active)
48 | COc1ccc(-c2ocnc2C(=O)Nc2ccc3c(c2)CCC3)cc1 | 0.782% (inactive)
49 | O=C(Nc1ccc(Cl)cc1)c1cccc(OC(=S)N2CCOCC2)c1 | -4.62% (inactive)
50 | O=C(CN(c1ccccc1)S(=O)(=O)c1ccc(Cl)cc1)Nc1ccccc1C(=O)N1CCCC1 | -7.63% (inactive)
51 | O=C1C=CC(=O)N1c1ccc(N2CCCCC2)cc1 | -13.5% (inactive)
52 | COc1ccc(-c2cc3ncccc3cn2)cc1 | 48.1% (active)
53 | CO[C@@H]1[C@@H](OC(N)=O)[C@@H](O)C(Oc2ccc3c(O)c(NC(=O)c4ccc(O)c(CC=C(C)C)c4)c(=O)oc3c2C)OC1(C)C (some centres undefined) | 3.42% (inactive)
54 | O=C(N/N=C/c1ccc(Cl)cc1)c1nc2ccc([N+](=O)[O-])cc2c(=O)[nH]1 | -8.55% (inactive)
55 | CC(C)CC(COCc1ccc(Cl)cc1)N1CCN(C(=O)c2ccc(C(F)(F)F)cc2)CCC1=O (centres undefined) | -5.2% (inactive)
56 | CCOC(=O)C1(Cc2ccc(O)cc2)NC(c2ccccc2F)C2C(=O)N(C)C(=O)C21 (centres undefined) | -8.27% (inactive)
57 | C#CCOCCOCCOCCNc1nc(N2CCN(C(=O)[C@H](CO)n3cc([C@@H](N)C(C)C)nn3)CC2)nc(N2CCN(C(=O)[C@H](CCC(=O)O)n3cc([C@@H](N)[C@H](C)CC)nn3)CC2)n1 | -4.25% (inactive)
58 | Cc1ccc(CNC(=O)CC(NC(=O)c2ccccc2)c2ccccc2)cc1 (centres undefined) | -6.05% (inactive)
59 | Cc1ccc(C(=O)Nc2nnc(C3=COCCO3)o2)cc1C | -6.48% (inactive)
60 | COc1ccc(/C(N)=N/OC(=O)CCCc2ccccc2)cc1 | 12.9% (inactive)
61 | Cc1ccc(N(CCC(=O)O)S(=O)(=O)c2cccc(C(F)(F)F)c2)cc1 | -8.9% (inactive)
62 | O=C(/C=C/c1ccccc1Cl)Nc1ccc(S(=O)(=O)Nc2ncccn2)cc1 | -4.75% (inactive)
63 | CCC(C(=O)NC1CCCC1)N(C(=O)Cn1nnc(-c2ccc(C)o2)n1)c1ccc(OC)c(OC)c1 (centres undefined) | -6.8% (inactive)
64 | Cc1nc2nc(C)c(CCC(=O)N3CCN(c4ccccc4)CC3)c(C)n2n1 | -9.01% (inactive)
65 | O=C(Nc1ccc(OCC(=O)N2CCOCC2)cc1)c1cc(F)c(F)cc1Cl | -15.7% (inactive)
66 | Cc1ccc(CNS(=O)(=O)CCNC(=O)c2ccccc2)cc1 | 0.203% (inactive)
67 | O=C(O)c1ccc(OCC2CCCO2)cc1 (centres undefined) | -9.45% (inactive)
68 | CC(=O)c1nn(-c2ccc(C)cc2)cc1C(=O)c1cccc(Br)c1 | -6.55% (inactive)
69 | O=C(O)CCC(=O)Nc1ccc(OCC2CCCO2)cc1 (centres undefined) | -5.22% (inactive)

Row | Structure (SMILES) | inhibition
70 | O=C(CN1CCSCC1)N/N=C/c1ccc(F)cc1F | -7.29% (inactive)
71 | Cc1nc2ccccc2c(=O)n1-c1ccc(F)c(NC(=O)c2cccs2)c1 | 4.62% (inactive)
72 | Cc1ccc(NC(=O)CCOc2ccccc2)cc1S(=O)(=O)Nc1ccccc1Cl | -5.34% (inactive)
73 | Cc1cc(Nc2ccc(Br)cc2F)n2ncnc2n1 | -0.336% (inactive)
74 | Cc1nnc(SC(C)C(=O)Nc2ccc(S(=O)(=O)NC3CCCCC3)cc2)s1 (centres undefined) | 7.56% (inactive)
75 | Cc1ccc(S(=O)(=O)N2CCCCC2)cc1C(=O)N(C)CC(=O)Nc1cccc(F)c1 | 2.44% (inactive)
76 | CNC[C@H](CC1CCCCC1)NC[C@H](NCCC1CCCC1)[C@H](C)O | -4.64% (inactive)
77 | Cc1c(C(=O)NCCN2CCOCC2)sc2nc(-c3ccc(F)cc3)cn12 | -12.4% (inactive)
78 | CCc1ccc(NC(=O)N2CCc3ccccc3C2)cc1 | -0.823% (inactive)
79 | NC(=O)c1ccc(NC(=O)COC(=O)c2c3c(nc4ccccc24)/C(=C\c2ccc4c(c2)OCO4)CCC3)cc1 | 12.2% (inactive)
80 | COc1ccc(N(CC(=O)NC2CCCCCCC2)S(=O)(=O)c2c(C)nn(C)c2C)cc1 | -11.2% (inactive)
81 | COc1ccc(Cn2c(-c3ccc(Cl)cc3)c[n+]3ccccc23)cc1 | -9.83% (inactive)
82 | COc1cccc(C2=CC(=O)C[C@H](c3ccc(OC)c(OC)c3)C2)c1 | -0.585% (inactive)
83 | CCCCNC(=O)N1CCCC(N(C)CCc2ccc(OC)c(OC)c2)C1 (centres undefined) | -14.5% (inactive)
84 | CN1CCN(Cc2c(C(=O)N3CCc4ccccc4C3)nc3ccc(Cl)cn23)CC1 | 9.88% (inactive)
85 | ONC(=Nc1ccccc1)c1ccccc1Cl | -2.68% (inactive)
86 | COc1ccc(Cl)cc1C(=O)OCC(=O)NCc1cccs1 | -17.2% (inactive)
87 | Cc1ccc2nc(SCC(=O)N3CCN(c4ccccc4)CC3)nc(=O)n2c1 | -4.06% (inactive)
88 | COc1ccc(OC)c(NC(=O)COC(=O)Cc2ccsc2)c1 | 7.79% (inactive)
89 | c1cc(-n2cnnn2)ccc1NC1=NCCC1 | -15.4% (inactive)
